# According to PMC7862700, “An all-to-all approach to the identification of sequence-specific readers for epigenetic DNA modifications on cytosine”:
# Key:
# Assay in all cases: DAPPL (digital affinity profiling via proximity ligation, sequencing); 10 mM Tris-HCl pH 7.5, 50 mM NaCl, 1 mM DTT, 4% glycerol, room temperature, 30 min; GST-TFs on glutathione beads, 16-mer random dsDNA library, 0.1% formaldehyde crosslink after washing; high values mean tight binding
# Details in all cases: protein: recombinant; tags: N-terminal GST; dsDNA, one strand shown
# [1] = target: T1, FLI1 (Homo sapiens, UniProt Q01543 1-452)
# T1 sequence: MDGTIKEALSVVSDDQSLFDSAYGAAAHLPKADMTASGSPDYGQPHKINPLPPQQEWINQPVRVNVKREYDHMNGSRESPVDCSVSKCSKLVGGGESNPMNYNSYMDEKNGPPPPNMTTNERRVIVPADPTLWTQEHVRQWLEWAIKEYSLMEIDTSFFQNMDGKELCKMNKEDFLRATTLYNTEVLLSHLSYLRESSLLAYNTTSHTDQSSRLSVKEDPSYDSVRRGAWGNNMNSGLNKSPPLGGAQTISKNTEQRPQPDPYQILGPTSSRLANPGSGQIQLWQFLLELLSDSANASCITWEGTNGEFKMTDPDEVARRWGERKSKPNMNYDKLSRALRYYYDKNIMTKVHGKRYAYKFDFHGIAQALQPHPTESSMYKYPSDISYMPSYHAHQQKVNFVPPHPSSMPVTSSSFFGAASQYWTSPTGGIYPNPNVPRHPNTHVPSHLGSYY
# In short: (§1)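 GST fusions of human transcription factors were expressed in yeast and captured with glutathione beads. Once given DNA barcodes and pooled alongside a tag-only sample, they were incubated for 30 min at room temperature with 200 nmole of a random double-stranded 16-mer DNA library in Tris/NaCl/DTT/glycerol buffer, then washed, crosslinked (0.1% formaldehyde), proximity-ligated, PCR-amplified and sequenced on an Illumina NextSeq500. The binding signal of each hexamer is its read frequency for a factor divided by its frequency for the tag-only sample.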
# [2] = target: T2, ELK1 (Homo sapiens, UniProt P19419 1-428)
# T2 sequence: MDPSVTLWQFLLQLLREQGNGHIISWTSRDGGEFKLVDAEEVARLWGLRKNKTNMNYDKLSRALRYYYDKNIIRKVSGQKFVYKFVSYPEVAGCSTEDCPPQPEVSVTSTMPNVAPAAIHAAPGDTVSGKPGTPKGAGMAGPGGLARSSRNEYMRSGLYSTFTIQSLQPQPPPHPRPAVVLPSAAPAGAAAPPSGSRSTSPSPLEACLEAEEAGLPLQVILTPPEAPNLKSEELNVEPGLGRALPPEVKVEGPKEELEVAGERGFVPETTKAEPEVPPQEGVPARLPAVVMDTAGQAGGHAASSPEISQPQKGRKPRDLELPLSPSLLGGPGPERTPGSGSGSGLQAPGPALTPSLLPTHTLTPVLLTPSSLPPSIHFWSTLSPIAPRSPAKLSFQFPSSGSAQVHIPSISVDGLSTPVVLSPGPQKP
# In short: as §1
# [3] = target: T3, ERG (Homo sapiens, UniProt P11308 1-479)
# T3 sequence: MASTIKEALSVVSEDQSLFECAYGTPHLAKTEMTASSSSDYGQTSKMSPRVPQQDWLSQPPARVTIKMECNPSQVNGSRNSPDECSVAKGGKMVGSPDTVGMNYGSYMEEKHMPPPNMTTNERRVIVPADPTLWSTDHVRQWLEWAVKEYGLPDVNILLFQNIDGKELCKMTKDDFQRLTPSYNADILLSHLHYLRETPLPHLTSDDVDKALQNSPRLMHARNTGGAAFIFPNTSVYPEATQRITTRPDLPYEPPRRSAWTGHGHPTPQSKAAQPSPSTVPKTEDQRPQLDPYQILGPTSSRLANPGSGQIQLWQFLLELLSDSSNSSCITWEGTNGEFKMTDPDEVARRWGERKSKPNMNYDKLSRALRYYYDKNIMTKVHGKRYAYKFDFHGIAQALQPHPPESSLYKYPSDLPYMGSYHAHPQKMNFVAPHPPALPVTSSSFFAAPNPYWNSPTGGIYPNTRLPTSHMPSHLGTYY
# In short: as §1
# [4] = target: ELF1 (Homo sapiens, UniProt P32519 1-619)
# ELF1, sequence (P32519 whole entry): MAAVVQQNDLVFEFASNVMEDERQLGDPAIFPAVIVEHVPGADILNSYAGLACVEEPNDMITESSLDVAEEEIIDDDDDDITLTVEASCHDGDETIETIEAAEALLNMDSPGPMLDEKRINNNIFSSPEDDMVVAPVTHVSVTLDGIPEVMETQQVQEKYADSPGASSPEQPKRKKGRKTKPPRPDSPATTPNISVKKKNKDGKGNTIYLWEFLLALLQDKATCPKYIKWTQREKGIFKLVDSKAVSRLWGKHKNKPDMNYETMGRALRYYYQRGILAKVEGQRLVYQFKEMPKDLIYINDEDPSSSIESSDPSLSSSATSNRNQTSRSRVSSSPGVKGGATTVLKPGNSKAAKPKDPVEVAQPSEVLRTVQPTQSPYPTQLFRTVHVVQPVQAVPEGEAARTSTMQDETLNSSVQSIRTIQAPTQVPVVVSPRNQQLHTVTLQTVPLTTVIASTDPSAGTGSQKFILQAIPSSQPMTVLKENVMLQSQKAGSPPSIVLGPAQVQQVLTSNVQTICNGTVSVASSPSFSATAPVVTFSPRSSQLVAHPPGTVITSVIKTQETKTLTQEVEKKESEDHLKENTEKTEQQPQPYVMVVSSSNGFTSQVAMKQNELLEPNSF
# In short: as §1
# [5] = target: SPI1 (Homo sapiens, UniProt P17947 1-270)
# In short: as §1
# [6] = target: SPIB (Homo sapiens, UniProt Q01892 1-262)
# SPIB, sequence (Q01892 whole entry): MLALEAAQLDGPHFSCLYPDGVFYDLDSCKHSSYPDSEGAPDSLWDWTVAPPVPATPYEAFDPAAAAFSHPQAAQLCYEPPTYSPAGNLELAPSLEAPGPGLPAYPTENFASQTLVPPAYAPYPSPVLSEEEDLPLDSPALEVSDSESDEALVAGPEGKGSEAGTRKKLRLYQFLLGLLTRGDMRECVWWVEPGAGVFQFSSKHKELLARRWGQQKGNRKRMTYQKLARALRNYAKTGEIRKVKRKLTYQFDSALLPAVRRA
# In short: as §1
# [7] = target: T4, ELK3 (Homo sapiens, UniProt P41970 1-407)
# T4 sequence: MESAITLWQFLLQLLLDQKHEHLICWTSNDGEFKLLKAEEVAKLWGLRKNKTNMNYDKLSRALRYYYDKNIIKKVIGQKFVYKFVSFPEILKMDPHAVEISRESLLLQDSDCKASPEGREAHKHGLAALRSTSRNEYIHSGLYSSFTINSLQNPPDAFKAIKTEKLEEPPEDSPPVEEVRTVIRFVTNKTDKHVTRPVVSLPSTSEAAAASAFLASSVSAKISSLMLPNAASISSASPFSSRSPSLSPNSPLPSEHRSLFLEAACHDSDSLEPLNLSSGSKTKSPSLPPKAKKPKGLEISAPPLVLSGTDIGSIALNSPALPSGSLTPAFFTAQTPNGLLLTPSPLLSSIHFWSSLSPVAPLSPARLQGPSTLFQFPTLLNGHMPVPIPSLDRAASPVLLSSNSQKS
# In short: as §1
# [8] = target: ETV5 (Homo sapiens, UniProt P41161 1-510)
# ETV5, sequence (P41161 whole entry): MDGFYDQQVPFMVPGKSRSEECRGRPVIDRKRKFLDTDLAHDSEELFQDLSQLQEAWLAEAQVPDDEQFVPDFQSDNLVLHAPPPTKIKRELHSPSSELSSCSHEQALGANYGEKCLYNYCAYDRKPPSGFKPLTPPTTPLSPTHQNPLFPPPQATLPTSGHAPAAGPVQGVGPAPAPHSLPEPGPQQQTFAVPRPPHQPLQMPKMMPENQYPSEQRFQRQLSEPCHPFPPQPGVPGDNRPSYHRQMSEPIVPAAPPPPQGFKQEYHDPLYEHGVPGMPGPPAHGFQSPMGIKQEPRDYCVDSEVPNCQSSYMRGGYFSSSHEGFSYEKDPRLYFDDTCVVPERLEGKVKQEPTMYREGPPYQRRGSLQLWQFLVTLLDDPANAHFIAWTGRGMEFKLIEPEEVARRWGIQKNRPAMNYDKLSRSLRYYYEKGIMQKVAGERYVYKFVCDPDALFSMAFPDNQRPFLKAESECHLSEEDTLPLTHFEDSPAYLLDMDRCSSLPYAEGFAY
# In short: as §1
# [9] = target: T5, SPIC (Homo sapiens, UniProt Q8N5J4 1-248)
# T5 sequence: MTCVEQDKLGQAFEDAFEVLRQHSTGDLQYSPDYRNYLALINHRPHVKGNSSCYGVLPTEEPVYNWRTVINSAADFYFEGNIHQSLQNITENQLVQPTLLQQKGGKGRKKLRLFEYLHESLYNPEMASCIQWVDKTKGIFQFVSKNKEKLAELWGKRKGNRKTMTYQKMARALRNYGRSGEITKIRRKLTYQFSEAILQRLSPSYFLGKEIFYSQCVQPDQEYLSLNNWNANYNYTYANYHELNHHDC
# In short: as §1
# [10] = target: T6, ERF (Homo sapiens, UniProt P50548 1-548)
# T6 sequence: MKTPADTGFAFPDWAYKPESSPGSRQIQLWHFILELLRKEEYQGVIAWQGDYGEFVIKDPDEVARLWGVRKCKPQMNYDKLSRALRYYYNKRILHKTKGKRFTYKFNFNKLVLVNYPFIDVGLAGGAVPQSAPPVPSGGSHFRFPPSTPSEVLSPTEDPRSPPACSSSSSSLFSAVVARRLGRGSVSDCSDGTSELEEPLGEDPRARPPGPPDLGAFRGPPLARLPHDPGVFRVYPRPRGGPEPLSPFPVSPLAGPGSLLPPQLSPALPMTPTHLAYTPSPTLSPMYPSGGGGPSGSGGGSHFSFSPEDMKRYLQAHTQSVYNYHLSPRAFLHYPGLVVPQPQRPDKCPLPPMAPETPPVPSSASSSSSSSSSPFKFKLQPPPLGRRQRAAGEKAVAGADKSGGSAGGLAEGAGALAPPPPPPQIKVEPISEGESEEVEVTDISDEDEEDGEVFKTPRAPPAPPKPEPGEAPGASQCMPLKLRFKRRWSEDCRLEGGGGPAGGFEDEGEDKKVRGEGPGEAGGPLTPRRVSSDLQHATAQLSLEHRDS
# In short: as §1
# [11] = target: T7, ETV3L (Homo sapiens, UniProt Q6ZN32 1-361)
# T7 sequence: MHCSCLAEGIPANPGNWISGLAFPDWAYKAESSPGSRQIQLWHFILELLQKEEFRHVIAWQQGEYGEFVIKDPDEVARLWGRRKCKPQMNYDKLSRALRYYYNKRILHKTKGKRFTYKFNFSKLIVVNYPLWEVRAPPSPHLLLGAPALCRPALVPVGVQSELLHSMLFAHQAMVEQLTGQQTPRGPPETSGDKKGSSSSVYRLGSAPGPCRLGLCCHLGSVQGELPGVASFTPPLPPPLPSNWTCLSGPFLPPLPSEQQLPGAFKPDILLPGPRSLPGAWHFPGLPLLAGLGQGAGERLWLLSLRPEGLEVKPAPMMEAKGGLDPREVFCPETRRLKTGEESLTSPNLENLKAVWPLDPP
# In short: as §1
# [12] = target: T8, ETS2 (Homo sapiens, UniProt P15036 1-469)
# T8 sequence: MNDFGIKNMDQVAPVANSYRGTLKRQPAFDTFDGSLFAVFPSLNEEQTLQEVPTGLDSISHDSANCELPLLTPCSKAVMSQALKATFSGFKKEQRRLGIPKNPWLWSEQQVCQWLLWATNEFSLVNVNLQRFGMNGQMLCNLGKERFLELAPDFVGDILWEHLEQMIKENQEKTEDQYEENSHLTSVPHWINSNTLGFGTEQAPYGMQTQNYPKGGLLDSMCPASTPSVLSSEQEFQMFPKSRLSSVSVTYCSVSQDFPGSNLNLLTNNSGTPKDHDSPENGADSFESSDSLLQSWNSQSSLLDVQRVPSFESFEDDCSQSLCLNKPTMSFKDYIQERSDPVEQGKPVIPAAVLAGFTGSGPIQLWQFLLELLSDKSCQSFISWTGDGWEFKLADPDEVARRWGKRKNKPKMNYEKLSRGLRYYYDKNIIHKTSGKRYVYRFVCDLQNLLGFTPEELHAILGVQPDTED
# In short: as §1
# [13] = target: T9, ELF5 (Homo sapiens, UniProt Q9UKW6-2 1-255)
# T9 sequence: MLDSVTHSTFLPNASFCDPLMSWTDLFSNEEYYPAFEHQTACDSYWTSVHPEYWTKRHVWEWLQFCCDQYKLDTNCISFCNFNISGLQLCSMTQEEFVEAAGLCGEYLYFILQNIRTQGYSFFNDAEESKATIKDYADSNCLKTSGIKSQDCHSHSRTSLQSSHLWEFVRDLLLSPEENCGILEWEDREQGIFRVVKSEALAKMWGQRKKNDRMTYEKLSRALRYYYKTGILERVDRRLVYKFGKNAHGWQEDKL
# In short: as §1
# [14] = target: T10, ETV3 (Homo sapiens, UniProt P41162-2 1-143)
# T10 sequence: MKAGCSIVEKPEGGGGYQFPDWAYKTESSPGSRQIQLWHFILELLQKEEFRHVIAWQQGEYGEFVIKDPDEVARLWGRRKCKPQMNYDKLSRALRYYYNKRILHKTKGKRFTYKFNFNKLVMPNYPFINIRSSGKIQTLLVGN
# In short: as §1
# [15] = target: ETV1 (Homo sapiens, UniProt P50549 1-477)
# ETV1, sequence (P50549 whole entry): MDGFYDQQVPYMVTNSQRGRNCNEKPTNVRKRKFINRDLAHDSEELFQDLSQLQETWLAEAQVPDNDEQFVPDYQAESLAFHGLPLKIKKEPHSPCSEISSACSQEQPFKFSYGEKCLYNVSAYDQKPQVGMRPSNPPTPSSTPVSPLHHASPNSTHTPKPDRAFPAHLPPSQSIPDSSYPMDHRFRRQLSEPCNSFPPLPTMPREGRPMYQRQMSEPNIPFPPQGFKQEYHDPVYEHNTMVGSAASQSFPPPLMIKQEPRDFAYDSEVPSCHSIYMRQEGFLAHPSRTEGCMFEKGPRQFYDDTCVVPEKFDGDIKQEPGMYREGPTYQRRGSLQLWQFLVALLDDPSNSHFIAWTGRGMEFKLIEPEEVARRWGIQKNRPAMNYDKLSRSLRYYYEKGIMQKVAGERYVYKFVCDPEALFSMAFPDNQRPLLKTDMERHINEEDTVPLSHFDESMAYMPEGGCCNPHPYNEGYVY
# In short: as §1
# [16] = target: T11, EHF (Homo sapiens, UniProt Q9NZC4 1-300)
# T11 sequence: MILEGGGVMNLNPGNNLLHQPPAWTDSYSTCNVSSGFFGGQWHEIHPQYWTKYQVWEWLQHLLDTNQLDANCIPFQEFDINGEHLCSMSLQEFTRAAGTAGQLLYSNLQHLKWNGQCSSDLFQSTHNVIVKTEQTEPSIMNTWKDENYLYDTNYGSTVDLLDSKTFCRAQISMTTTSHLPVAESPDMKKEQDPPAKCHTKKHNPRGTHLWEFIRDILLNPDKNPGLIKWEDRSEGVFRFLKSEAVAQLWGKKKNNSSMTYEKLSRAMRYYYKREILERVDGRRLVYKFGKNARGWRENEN
# In short: as §1
# [17] = target: T12, FEV (Homo sapiens, UniProt Q99581 1-238)
# T12 sequence: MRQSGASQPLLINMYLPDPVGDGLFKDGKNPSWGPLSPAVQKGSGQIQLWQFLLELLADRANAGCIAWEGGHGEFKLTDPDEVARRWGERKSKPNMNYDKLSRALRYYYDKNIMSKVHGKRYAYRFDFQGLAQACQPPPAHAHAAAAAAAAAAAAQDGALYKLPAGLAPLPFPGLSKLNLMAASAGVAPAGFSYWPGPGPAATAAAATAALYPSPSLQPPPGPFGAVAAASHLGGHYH
# In short: as §1
# [18] = target: ETV6 (Homo sapiens, UniProt P41212 1-452)
# ETV6, sequence (P41212 whole entry): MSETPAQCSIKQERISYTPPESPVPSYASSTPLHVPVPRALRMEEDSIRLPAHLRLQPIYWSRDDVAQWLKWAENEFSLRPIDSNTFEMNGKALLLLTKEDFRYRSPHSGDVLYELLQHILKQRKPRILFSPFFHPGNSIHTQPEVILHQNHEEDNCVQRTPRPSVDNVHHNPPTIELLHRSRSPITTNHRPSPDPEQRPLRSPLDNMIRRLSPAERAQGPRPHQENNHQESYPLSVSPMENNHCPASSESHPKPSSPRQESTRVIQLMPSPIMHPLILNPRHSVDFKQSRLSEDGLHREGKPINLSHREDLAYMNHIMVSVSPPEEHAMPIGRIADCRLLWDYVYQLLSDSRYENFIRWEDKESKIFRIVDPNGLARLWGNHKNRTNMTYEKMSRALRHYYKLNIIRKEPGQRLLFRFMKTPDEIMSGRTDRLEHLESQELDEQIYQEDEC
# In short: as §1
Sequence,binding signal [1],binding signal [2],binding signal [3],binding signal [4],binding signal [5],binding signal [6],binding signal [7],binding signal [8],binding signal [9],binding signal [10],binding signal [11],binding signal [12],binding signal [13],binding signal [14],binding signal [15],binding signal [16],binding signal [17],binding signal [18]
GTTGCG,"1 fold enrichment (6-mer frequency, TF over GST control)","1.04 fold enrichment (6-mer frequency, TF over GST control)","1.09 fold enrichment (6-mer frequency, TF over GST control)","1.02 fold enrichment (6-mer frequency, TF over GST control)","1.02 fold enrichment (6-mer frequency, TF over GST control)","1.15 fold enrichment (6-mer frequency, TF over GST control)","1.01 fold enrichment (6-mer frequency, TF over GST control)","1.07 fold enrichment (6-mer frequency, TF over GST control)","1.23 fold enrichment (6-mer frequency, TF over GST control)","1.14 fold enrichment (6-mer frequency, TF over GST control)","1.06 fold enrichment (6-mer frequency, TF over GST control)","1.07 fold enrichment (6-mer frequency, TF over GST control)","1.02 fold enrichment (6-mer frequency, TF over GST control)","1.07 fold enrichment (6-mer frequency, TF over GST control)",,,,
GTTGTA,"1.01 fold enrichment (6-mer frequency, TF over GST control)","1.07 fold enrichment (6-mer frequency, TF over GST control)",,"1.01 fold enrichment (6-mer frequency, TF over GST control)",,,,"1.08 fold enrichment (6-mer frequency, TF over GST control)","1.01 fold enrichment (6-mer frequency, TF over GST control)",,"1.07 fold enrichment (6-mer frequency, TF over GST control)","1.03 fold enrichment (6-mer frequency, TF over GST control)",,"1.01 fold enrichment (6-mer frequency, TF over GST control)","1.01 fold enrichment (6-mer frequency, TF over GST control)",,,
AACGGA,"1.05 fold enrichment (6-mer frequency, TF over GST control)","1.08 fold enrichment (6-mer frequency, TF over GST control)","1.18 fold enrichment (6-mer frequency, TF over GST control)",,"1.15 fold enrichment (6-mer frequency, TF over GST control)","1.07 fold enrichment (6-mer frequency, TF over GST control)","1.13 fold enrichment (6-mer frequency, TF over GST control)","1.1 fold enrichment (6-mer frequency, TF over GST control)","1.04 fold enrichment (6-mer frequency, TF over GST control)",,"1.01 fold enrichment (6-mer frequency, TF over GST control)","1.15 fold enrichment (6-mer frequency, TF over GST control)","1.11 fold enrichment (6-mer frequency, TF over GST control)","1.08 fold enrichment (6-mer frequency, TF over GST control)","1.11 fold enrichment (6-mer frequency, TF over GST control)","1.13 fold enrichment (6-mer frequency, TF over GST control)","1.35 fold enrichment (6-mer frequency, TF over GST control)","1.2 fold enrichment (6-mer frequency, TF over GST control)"
